# Bioassay records as filed in PubChem BioAssay.
# Compounds with a hit are over-represented: about 3.7% of the library has one in this group of screens.
# ELG1 repair inh: qHTS screen for small molecules that inhibit ELG1-dependent DNA repair in human embryonic kidney (HEK293T) cells expressing luciferase-tagged ELG1; HEK293T ELG1-luciferase reporter, luminescence, 16 h; DNA damage induced by 5-fluorouridine; Potency, µM (titrated, usually from 46.1 µM), usual class: inhibitors; actives 2.3% (n = 330,000); AID 504467, 2011; note: nearly all actives have a fitted effect of over 55% in size
#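 Cells (2,000 per well) received 5-fluorouridine plus test compound or DMSO and were incubated 16 hr at 37 °C, 5% CO2. Luciferase activity was read by luminescence 30 min after ONE-Glo addition; signal suppression marked inhibition of damage-induced ELG1 function.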
# Nrf2 ARE act: qHTS of Nrf2 Activators. AREc32 ARE-luciferase reporter (MCF7-derived line), luminescence, 24 h. Potency, µM (highest dose often 46.1 µM), actives largely listed as activators. actives 0.31% (n = 410,000). AID 624171, 2012; note: nearly all actives have a fitted effect of over 65% in size
#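 AREc32 cells carrying an ARE-driven firefly luciferase reporter were seeded at 1000 cells/well in OPTI-MEM with 5% FBS, then exposed to compound for 24 hr at 37 deg C. Luminescence was read with Steady-Glo after 30 min at RT.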
# Nrf2 inh: Nrf2 qHTS screen for inhibitors; Potency, µM (doses to about 46 µM), usual class: inhibitors; actives 2.1% (n = 360,000); AID 504444, 2011; A549 ARE-Fluc reporter, luciferase luminescence, 18-24 h; note: nearly all actives have a fitted effect of over 60% in size
#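 Quantitative HTS in A549 cells stably bearing an antioxidant response element-firefly luciferase construct. Inhibition of Nrf2-driven transcription was scored by luminescence after 18-24 h of compound exposure at 37 °C.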
# A549 tox: Nrf2 qHTS screen for inhibitors: counterscreen for cytotoxicity; AID 504648, 2011; Potency, µM (doses to about 46 µM), usual class: inhibitors; A549 ARE-Fluc cells, CellTiter-Fluor viability, 18-24 h; actives 0.16% (n = 390,000)
#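 A549 ARE_Fluc cells in 5% FBS OPTI-MEM were exposed to compounds in concentration-response for 18-24 h at 37 deg C. Viability was read by CellTiter-Fluor fluorescence (Ex 405/Em 525) after 30 min, before the luciferase read.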
# A number is an active result; – = inactive; ? = inconclusive; · = no result shown; [ ] = another dose, or the depositor's remark. Calls come from the whole dose curve; as a rule, active = well fitted curve in the direction sought with a large enough effect; inconclusive = small, poorly fitted or top-dose-only effect, or another doubt; inactive = no such curve, though single readings can be large; an effect the other way counts as inactive or inconclusive.
SMILES,ELG1 repair inh,Nrf2 ARE act,Nrf2 inh,A549 tox
COc1cccc(CN(C(=O)c2ccc(C(C)(C)C)cc2)C2CCS(=O)(=O)C2)c1 (stereo not given),·,–,–,–
O=C(CCCn1cc([N+](=O)[O-])cn1)Nc1cccnc1,–,–,–,–
O=C(N/N=C/c1ccccn1)c1cc(-c2ccc(Br)cc2)nc2ccccc12,?,–,13µM,?
Cc1ccccc1Cn1c(O)c(N=NC(=S)Nc2ccccc2F)c2ccccc21,5.8µM,–,?,?
CC1=CC2=NC(=O)/C(=C\c3cccn3CCOc3ccc(C)c(C)c3)C(=N)N2O1,18µM,–,–,?
Cc1ccccc1-c1noc(-c2ccc(Cl)cc2)n1,?,–,?,–
COc1ccc(C2NN=C(c3ccc(C)cc3)S2)cc1 (stereo not given),?,–,?,–
COc1ccc2c(CN3CCN(c4ccccc4F)CC3)cc(=O)oc2c1,·,–,·,·
CCc1cccc(CC)c1NC(=S)NCCc1c(C)[nH]c2ccc(C)cc12,?,–,16µM,–
O=C(Nc1ccc(Br)cc1)c1cccc(S(=O)(=O)Nc2ccccn2)c1,–,–,13µM,?
COc1ccc(-n2cc(C(=O)NCc3ccccc3Cl)c3ccccc3c2=O)cc1,·,–,–,–
CC(/C=C(\NC(=O)c1ccccc1)C(=O)N=Nc1c(O)[nH]c2ccc(C)cc12)=C\c1ccccc1,?,8.91µM,·,?
Cc1ccc(C(=O)Nc2ccc(NC(=O)c3cccs3)cc2)cc1[N+](=O)[O-],–,–,–,–
C[C@H]1[C@H](NC(=O)C(=NOC(C)(C)C(=O)O)c2csc(N)n2)C(=O)N1S(=O)(=O)O,–,–,–,–
Cc1ccc(C(=O)NCc2nc3ccccc3[nH]2)o1,–,–,–,–
COc1ccc(NC(=O)c2ccc(N(C)S(C)(=O)=O)cc2)cc1OC,–,–,–,–
Cc1ccc(S(=O)(=O)N2CCC(C(=O)NCCN3CCOCC3)CC2)cc1,·,–,·,·
COc1ccc2c(c1)c(CC(=O)Nc1ccc(C)cc1)c(C)n2C(=O)c1ccc(Cl)cc1,?,–,–,–
Nc1ncccc1C(=O)OCC(=O)N1CCN(S(=O)(=O)c2ccc(Cl)cc2)CC1,9.2µM,–,–,–
CC(/C=N/n1c(-c2cc(C)[nH]n2)n[nH]c1=S)=C\c1ccco1,?,–,–,–
O=C(Nc1ccccc1)c1cc(S(=O)(=O)N2CCOCC2)cs1,?,–,?,–
Nc1c(S(=O)(=O)c2cccs2)c2nc3ccccc3nc2n1/N=C/c1cccc(O)c1,18µM,–,26µM,?
COc1ccc([C@H]2CC(=O)C=C(c3ccccc3OC)C2)cc1OC,?,–,?,–
CN1C(=O)COc2ccc(C(=O)c3oc4ccccc4c3-c3cnc4c(c3)COc3ccccc3-4)cc21,9.2µM,·,·,·
Cn1nccc1C(=O)Nc1ccc(S(=O)(=O)N2CCCC2)cc1,–,–,–,–
SMILES,ELG1 repair inh,Nrf2 ARE act,Nrf2 inh,A549 tox
Nc1nccc(/C=C/c2c(F)cccc2Cl)n1,?,10µM,?,–
O=C(Nc1ccc(N2CCOCC2)c(Cl)c1)c1ccc(Cl)cc1,?,–,–,–
c1ccc(CCc2nn3c(Cn4cnc5ccccc54)nnc3s2)cc1,–,–,?,–
CC(NC(=O)c1ccc(CS(C)(=O)=O)cc1)c1cccc2ccccc12 (stereo not given),–,–,–,–
COc1ccccc1NS(=O)(=O)c1ccc(C)c(C(=O)NC2CCN(Cc3ccccc3)CC2)c1,–,–,?,–
O=C(Nc1ccc(NC(=O)c2ccc([N+](=O)[O-])o2)cc1Cl)c1ccco1,–,?,–,–
CCOC(=O)C(Cc1c[nH]c2ccccc12)NC(=O)COc1ccc(Cl)c(C)c1 (stereo not given),·,–,–,–
C=C(C(=O)c1ccccc1)C(C(=C)C(=O)c1ccccc1)c1ccc(OC)cc1,16.4µM,?,–,–
O=C(COc1ccc(S(=O)(=O)NC2CCCCC2)cc1Cl)NCc1ccc2c(c1)OCO2,–,–,?,–
CC(=O)N1c2c(cc(Br)cc2S(=O)(=O)N2CCN(c3cc(C)ccc3C)CC2)CC1C (stereo not given),·,–,–[9.27 µM],–
COc1ccc(NS(=O)(=O)c2c(C)cc(C)cc2C)cc1,?,–,21µM,?
Clc1ccc(-c2ccc(CNCc3ccccn3)o2)cc1,?,–,?,–
COc1ccc(C(=O)Nc2ccc(-c3cc4ccccc4oc3=O)c(C)c2)cc1OC,·,–,13µM,–
Cc1ccccc1NC(=O)c1c2c(nc3ccccc13)C(=O)N(C1CCCCC1)C2,·,–,–,–
COc1ccc(CC(N)c2csc(NC(=O)c3cc(C(C)(C)C)oc3C)n2)cc1 (stereo not given),·,–,·,·
Cn1cnc(S(=O)(=O)N2CCCCC2c2cc(C(=O)NCc3ccc(Cl)c(Cl)c3)no2)c1 (stereo not given),·,–,·,·
O=C(COC(=O)c1cc([N+](=O)[O-])ccc1N1CCOCC1)Nc1ccc(Cl)cc1,–,–,18µM,?
C=CCn1c(=O)[nH]c2cc(C(=O)N3CCN(c4ccc(C(C)=O)cc4)CC3)ccc2c1=O,18.4µM,–,?,–
CC(C)(C)Nc1ncnc2sc(-c3ccccc3)cc12,?,–,11.6µM,?
CN(CC(=O)Nc1ccc(Cl)c(C(F)(F)F)c1)C(=O)C1CCC1,–,–,–,–
CC(C)C(=O)Nc1cccc(COc2ccc(CN(Cc3ccccc3)C(=O)OC(C)(C)C)cc2)c1,·,–,16.4µM,–
CCOC(=O)c1c(S(=O)(=O)N2CCCC(C(=O)N3CCN(c4ccccc4)CC3)C2)c(C)n(C)c1C (stereo not given),·,–,·,–
CCN(CC)S(=O)(=O)c1ccc2oc(C(=O)N3CCCCCC3)c(C)c2c1,?,–,–,–
COc1cc2c(cc1OC)CN(c1nc(CN3CCCCC3)nc3sc4c(c13)CCCC4)CC2,23µM,–,–,–
CCN(CC)C(=O)CSc1nc2ccc(NC(=O)CSc3nccn3C)cc2s1,21µM,–,?,?
O=C(c1ccc(Cl)c(S(=O)(=O)N2CCCCCC2)c1)N1CCCCC1,–,–,–,–
COc1ccc(-c2oc3ncn(CCN4CCOCC4)c(=N)c3c2-c2ccc(OC)cc2)cc1,21µM,–,16µM,–
O=C(c1cn(Cc2ccccc2)nc1-c1cccnc1)N1CCN(Cc2c(F)cccc2Cl)CC1,9.2µM,–,–,–
COc1ccc(-c2nn(-c3ccccc3)cc2/C=N/NC(N)=S)cc1OC,1.84µM,–,–,–
CCN(CC(=O)Nc1cc(C)nn1-c1nc(C)cc(C)n1)Cc1ccccc1,18.4µM,–,–,–
